According to ChEMBL document CHEMBL3988442, “University of Dundee, Small-Polar-MMV Screening Library” (2021):
For part of these data: Results with a measured potency or affinity are listed apart.

Columns and labels:
Parameters in all cases: scale not given: direction of the effect not stated beside the values
[1] = target: Protein translocase subunit SecA (Escherichia coli (strain K12)) (UniProt P10408); assay: Assay to Identify E. coli SecA ATPase Inhibitors; format: functional; details: 30 µM
Protein translocase subunit SecA (Escherichia coli (strain K12)), sequence (P10408 whole entry): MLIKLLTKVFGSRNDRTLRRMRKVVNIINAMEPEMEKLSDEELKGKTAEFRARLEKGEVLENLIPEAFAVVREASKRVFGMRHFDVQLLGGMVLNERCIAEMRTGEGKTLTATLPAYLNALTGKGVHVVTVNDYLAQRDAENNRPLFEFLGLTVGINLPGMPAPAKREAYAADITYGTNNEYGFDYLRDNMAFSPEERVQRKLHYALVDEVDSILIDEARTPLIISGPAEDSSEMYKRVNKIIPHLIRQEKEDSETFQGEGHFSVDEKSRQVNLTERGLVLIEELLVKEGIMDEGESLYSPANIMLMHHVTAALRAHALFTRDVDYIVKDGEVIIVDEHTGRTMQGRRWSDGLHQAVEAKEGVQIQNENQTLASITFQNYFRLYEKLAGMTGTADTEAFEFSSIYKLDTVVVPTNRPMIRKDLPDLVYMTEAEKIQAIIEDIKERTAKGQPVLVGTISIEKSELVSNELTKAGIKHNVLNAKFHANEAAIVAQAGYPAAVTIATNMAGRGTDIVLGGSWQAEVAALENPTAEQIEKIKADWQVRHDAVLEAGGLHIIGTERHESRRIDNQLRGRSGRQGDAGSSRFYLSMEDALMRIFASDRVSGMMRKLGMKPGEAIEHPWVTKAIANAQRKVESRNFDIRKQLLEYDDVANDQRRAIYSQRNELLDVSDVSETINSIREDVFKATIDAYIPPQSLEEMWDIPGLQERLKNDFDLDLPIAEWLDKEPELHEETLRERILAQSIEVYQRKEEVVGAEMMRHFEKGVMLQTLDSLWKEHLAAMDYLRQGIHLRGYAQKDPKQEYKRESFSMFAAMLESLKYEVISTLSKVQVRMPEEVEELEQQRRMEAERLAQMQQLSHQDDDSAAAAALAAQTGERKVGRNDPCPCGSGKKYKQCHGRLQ

[2] = target: T1, Ubiquitin-activating enzyme e1, putative (Leishmania donovani (strain BPK282A1)) (UniProt E9BSI1); assay: Leishmania donovani Ubiquitin Activating Enzyme (LdE1); format: functional; details: 30 µM
T1 sequence (whole entry): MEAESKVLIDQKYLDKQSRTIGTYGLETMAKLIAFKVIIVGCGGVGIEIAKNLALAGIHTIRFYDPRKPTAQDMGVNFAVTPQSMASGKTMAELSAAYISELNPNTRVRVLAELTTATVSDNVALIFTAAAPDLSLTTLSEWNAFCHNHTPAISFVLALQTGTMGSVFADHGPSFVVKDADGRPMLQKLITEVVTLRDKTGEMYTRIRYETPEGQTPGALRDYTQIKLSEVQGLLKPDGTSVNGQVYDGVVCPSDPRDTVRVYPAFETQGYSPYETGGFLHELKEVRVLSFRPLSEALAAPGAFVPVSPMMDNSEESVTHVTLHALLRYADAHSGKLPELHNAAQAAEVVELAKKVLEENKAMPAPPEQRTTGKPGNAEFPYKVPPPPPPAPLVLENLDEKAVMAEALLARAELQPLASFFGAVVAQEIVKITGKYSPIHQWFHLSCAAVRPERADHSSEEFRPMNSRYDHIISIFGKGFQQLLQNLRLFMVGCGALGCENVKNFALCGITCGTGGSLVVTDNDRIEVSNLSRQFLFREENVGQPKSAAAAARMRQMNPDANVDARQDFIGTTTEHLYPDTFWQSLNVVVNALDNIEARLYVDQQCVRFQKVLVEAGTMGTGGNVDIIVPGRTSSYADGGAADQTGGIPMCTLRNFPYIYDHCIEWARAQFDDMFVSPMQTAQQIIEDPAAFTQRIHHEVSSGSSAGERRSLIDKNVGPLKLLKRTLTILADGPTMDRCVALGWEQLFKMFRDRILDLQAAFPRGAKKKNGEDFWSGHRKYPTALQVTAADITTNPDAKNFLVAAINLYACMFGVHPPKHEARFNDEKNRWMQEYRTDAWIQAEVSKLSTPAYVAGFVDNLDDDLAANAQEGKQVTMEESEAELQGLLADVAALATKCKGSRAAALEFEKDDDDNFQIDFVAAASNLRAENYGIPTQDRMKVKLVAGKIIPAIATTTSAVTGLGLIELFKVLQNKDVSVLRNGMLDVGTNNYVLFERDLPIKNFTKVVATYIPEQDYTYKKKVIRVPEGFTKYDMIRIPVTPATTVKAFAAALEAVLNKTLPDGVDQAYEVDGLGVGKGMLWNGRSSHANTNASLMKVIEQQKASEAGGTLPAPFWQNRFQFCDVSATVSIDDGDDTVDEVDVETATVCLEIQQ

[3] = target: AMP-activated protein kinase, AMPK (Homo sapiens) (UniProt P54646+O43741+P54619+Q9UGJ0+Q9Y478+Q13131+Q9UGI9); assay: AMP-dependent Kinase enzyme assay. An in vitro enzyme assay that detects ADP turnover that is directly proportional to AMPK activity. This uses naive AMPK that is activated during the assay with MK-8722; format: functional; details: 30 µM
[4] = target: Sialic acid-binding Ig-like lectin 9 (Homo sapiens) (UniProt Q9Y336); assay: Hs-Siglec9 ALPHAscreen SOP 20170721; details: 10 µM
Sialic acid-binding Ig-like lectin 9 (Homo sapiens), sequence (Q9Y336 whole entry): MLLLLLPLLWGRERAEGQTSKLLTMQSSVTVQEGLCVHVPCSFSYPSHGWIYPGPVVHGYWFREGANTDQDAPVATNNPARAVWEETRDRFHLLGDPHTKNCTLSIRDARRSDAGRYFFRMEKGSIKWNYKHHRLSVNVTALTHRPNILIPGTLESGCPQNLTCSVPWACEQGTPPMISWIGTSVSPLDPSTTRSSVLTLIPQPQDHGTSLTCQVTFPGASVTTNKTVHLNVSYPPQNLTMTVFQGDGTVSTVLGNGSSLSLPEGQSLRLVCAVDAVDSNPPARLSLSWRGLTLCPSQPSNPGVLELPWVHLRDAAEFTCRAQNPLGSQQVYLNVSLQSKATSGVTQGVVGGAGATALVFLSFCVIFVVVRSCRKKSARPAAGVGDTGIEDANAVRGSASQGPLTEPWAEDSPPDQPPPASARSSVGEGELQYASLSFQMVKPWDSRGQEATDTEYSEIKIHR

[5] = tested on: Trypanosoma cruzi; assay: Trypanosoma cruzi phosphomannomutase and mannose-1-phosphate guanylyltransferase assay; format: functional; details: 10 µM
[6] = target: T2, Arginase-2, mitochondrial (Homo sapiens) (UniProt P78540); assay: in vitro enzyme assay to detect the production of urea directly proportional to the activity of Arginase II; format: functional; details: 33.3 µM; also: in the data most compounds retested in dose-response had high values
T2 sequence (whole entry): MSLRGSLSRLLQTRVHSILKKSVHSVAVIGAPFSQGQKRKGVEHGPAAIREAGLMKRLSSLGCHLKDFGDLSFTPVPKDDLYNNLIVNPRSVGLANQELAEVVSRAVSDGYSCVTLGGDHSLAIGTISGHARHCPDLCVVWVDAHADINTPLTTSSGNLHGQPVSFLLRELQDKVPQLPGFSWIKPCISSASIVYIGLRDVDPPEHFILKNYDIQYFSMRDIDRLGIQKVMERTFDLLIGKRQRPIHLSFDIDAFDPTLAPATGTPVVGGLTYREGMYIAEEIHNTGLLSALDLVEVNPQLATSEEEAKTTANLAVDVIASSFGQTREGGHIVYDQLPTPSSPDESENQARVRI

[7] = target: T3, Proteasome subunit beta (Trypanosoma cruzi) (UniProt O96673); assay: Trypanosoma cruzi proteasome chymotrypsin-like activity (TcProtChymo) assay.; also: in the data most compounds retested in dose-response had high values; format: functional; details: 9.37 µM
T3 sequence (whole entry): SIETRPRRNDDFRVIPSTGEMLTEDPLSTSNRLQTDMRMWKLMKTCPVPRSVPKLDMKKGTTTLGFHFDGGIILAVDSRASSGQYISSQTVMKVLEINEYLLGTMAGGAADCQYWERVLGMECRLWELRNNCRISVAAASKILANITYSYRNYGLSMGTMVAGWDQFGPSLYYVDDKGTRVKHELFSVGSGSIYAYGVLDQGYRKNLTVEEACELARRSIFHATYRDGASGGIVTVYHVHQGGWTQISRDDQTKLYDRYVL

[8] = species on record: Homo sapiens; assay: To identify inhibition of the IFN signalling (Jak-Stat) pathway via expression of an eGFP reporter gene under the control of an IFN-stimulated response element (ISRE) containing MxA promoter.; format: functional; details: 30 µM
[9] = target: T4, Tyrosyl-tRNA synthetase, putative (Trypanosoma cruzi (strain CL Brener)) (UniProt Q4DSP6); assay: Trypanosoma cruzi tyrosyl tRNA synthetase (TcYRS) _High Tyrosine SOP; format: functional; details: 30 µM; also: in the data most compounds retested in dose-response had high values
T4 sequence (whole entry): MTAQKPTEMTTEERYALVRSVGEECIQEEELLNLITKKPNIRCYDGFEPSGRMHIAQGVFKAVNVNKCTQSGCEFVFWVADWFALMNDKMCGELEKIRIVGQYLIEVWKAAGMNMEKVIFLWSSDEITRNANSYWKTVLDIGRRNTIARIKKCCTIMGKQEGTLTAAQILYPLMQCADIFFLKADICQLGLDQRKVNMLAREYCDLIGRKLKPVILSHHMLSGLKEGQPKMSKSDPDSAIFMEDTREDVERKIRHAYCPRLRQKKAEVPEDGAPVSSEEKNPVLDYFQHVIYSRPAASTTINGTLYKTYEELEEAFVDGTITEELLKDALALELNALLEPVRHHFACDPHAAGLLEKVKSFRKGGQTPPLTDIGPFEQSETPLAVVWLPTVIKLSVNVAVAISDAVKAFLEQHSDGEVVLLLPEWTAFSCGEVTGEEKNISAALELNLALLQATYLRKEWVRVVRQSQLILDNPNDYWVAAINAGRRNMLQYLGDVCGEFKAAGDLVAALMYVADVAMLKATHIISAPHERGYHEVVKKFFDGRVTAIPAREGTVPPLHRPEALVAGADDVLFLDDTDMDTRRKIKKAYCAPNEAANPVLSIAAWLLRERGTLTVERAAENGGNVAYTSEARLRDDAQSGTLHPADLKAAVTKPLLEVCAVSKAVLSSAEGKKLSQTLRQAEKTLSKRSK

[10] = target: T4, Tyrosyl-tRNA synthetase, putative (Trypanosoma cruzi (strain CL Brener)); assay: Trypanosoma cruzi tyrosyl tRNA synthetase (TcYRS) SOP; format: functional; details: 30 µM
[11] = target: Chromo domain-containing protein 1 (Saccharomyces cerevisiae (strain ATCC 204508 / S288c) (Baker's yeast)) (UniProt P32657); assay: ScCHD-1 Enzyme Inhibition Assay; format: functional; details: 30 µM; also: in the data most compounds retested in dose-response had high values
Chromo domain-containing protein 1 (Saccharomyces cerevisiae (strain ATCC 204508 / S288c) (Baker's yeast)), sequence (P32657 whole entry, the tested form may be a part): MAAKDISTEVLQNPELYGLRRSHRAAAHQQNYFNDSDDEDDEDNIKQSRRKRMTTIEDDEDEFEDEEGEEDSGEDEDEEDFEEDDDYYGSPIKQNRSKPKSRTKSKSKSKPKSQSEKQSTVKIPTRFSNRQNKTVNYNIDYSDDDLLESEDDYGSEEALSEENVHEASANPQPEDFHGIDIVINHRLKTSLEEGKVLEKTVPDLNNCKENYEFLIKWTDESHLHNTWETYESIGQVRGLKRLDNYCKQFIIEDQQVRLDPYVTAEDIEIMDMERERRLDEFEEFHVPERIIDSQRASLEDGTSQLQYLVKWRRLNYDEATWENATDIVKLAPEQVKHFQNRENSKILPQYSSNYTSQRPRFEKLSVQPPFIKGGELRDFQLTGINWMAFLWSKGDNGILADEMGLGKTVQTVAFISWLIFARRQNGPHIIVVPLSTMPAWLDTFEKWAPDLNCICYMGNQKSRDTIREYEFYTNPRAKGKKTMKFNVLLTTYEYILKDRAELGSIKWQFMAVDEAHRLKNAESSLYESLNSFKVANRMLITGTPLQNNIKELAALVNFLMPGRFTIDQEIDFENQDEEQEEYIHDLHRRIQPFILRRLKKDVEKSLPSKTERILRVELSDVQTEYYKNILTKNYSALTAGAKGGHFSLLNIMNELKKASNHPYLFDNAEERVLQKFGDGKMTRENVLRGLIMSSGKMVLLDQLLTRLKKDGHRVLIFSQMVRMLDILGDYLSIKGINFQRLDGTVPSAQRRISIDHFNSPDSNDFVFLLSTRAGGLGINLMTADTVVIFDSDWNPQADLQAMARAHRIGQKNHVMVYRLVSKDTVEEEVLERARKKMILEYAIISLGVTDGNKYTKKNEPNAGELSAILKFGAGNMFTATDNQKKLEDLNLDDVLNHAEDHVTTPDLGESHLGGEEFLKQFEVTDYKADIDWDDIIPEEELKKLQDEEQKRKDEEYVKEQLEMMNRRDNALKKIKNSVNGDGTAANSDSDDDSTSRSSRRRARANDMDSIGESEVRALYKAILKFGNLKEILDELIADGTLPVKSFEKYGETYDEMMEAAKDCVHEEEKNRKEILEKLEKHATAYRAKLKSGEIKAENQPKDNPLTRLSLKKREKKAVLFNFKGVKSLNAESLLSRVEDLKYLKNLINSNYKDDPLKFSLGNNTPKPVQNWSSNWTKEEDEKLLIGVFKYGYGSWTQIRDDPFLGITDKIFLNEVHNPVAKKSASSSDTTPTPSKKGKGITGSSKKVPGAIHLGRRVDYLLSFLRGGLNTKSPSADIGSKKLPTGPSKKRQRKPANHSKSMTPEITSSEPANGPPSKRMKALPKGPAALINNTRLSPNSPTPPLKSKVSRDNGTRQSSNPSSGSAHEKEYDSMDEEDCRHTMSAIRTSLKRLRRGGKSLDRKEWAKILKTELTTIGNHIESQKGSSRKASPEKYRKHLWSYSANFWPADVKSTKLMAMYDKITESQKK

Row | Structure (SMILES) | Percent Effect [1] | Percent Effect [2] | Percent Effect [3] | Percent Effect [4] | Percent Effect [5] | Percent Effect [6] | Percent Effect [7] | Percent Effect [8] | Percent Effect [9] | Percent Effect [10] | Percent Effect [11]
1 | CC(C)Oc1ccccc1CNC(=O)N1CCC(n2cncn2)CC1 | -9.7% | 11.4% | -5.06% | -3.04% | 3.79% | -2.37% | 17.3% | 7.86% | 5.21% | 12.7% | -29.4%
2 | CCOC(=O)NC(CNC(=O)c1ncccn1)CC(C)C (stereo unspecified) | -3.7% | 8.11% | -1.89% | 31.5% | 5.96% | 13.7% | 11.8% | -4.96% | 4.3% | 13.6% | -6.28%
3 | C[C@@H]1CN(C(=O)c2ccc(C#N)nc2)CC[C@@]1(O)C1CCOCC1 | -2.31% | 5.41% | -1.11% | 17.6% | 6.18% | 10.5% | 3.45% | 14.3% | 5.82% | 9.76% | -1.75%
4 | COc1cccc(-n2c(C)cc(C(=O)O)c2C)c1 | -4.92% | 20.2% | -3.83% | -8.51% | -6.52% | 2.28% | 10.7% | 31.6% | -0.493% | 3.8% | -2.26%
5 | O=C(c1cccc(F)c1)N1CCOC(c2nc(-c3ncccn3)no2)C1 (stereo unspecified) | -7.06% | 5.33% | 0.687% | -2.48% | -4.53% | -0.699% | 3.44% | 17.9% | 3.19% | 6.41% | -2.27%
6 | Cc1cc(-c2nnn(CCC(N)=O)n2)ccc1F | -3.96% | 13.7% | -6.12% | 8.1% | 5.75% | -2.79% | 15.3% | 11.3% | 8.33% | 13.6% | -2.17%
7 | O=C(NCCOc1ccc2c(c1)OCO2)C1CC(=O)N(CC2CC2)C1 (stereo unspecified) | -2.83% | 18.4% | 1.65% | -9.9% | 6.82% | 0% | 9.56% | -20.7% | 6.4% | 23.5% | -7.44%
8 | CC(C)NC(=O)COc1nc(C(C)(C)C)no1 | -4.03% | 13.5% | -3.54% | 27.8% | 5.21% | 0.952% | 4.31% | -3.96% | -0.529% | 4.88% | -3.56%
9 | CNc1cc(N2CCCC2CNCc2ccccn2)ncn1 (stereo unspecified) | -1.73% | 13.5% | -11.7% | -3.49% | -2.93% | -2.08% | 16% | 24.8% | 11.9% | 11% | 26.6%
10 | O=C(c1ccc(Cl)o1)N1CCCC(c2cc(C(F)(F)F)[nH]n2)C1 (stereo unspecified) | -4.11% | 7.89% | 8.92% | -5.86% | -4.95% | -0.719% | 2.45% | 29.4% | 3.45% | 3.7% | -2.91%
11 | Cc1ccccc1CC1(CO)CCCN(c2ncccc2C#N)C1 (stereo unspecified) | -2.63% | 0% | 3.1% | 0.621% | -5.21% | 1.43% | 17.1% | 27.8% | 3.7% | 7.32% | -1.78%
12 | Cn1ccnc1CN1CC[C@@H](NS(C)(=O)=O)[C@@H]1Cc1cccnc1 | -2.5% | 8.11% | -0.0396% | -7.99% | -6.35% | -2.23% | 18.6% | 11.3% | 2.16% | 10.3% | -5.81%
13 | CCN(CC1CCOC1)C(=O)c1ccccc1NS(=O)(=O)CC (stereo unspecified) | -5.12% | 7.89% | -0.433% | -1.92% | 1.03% | -1.08% | 6.34% | -2.41% | 7.39% | 18.5% | -4.83%
14 | CCC(CC)C(CNC(=O)Nc1ccc(C)cc1)N1CCOCC1 (stereo unspecified) | -3.76% | 22.8% | -8.69% | -4.59% | 4.63% | -0.76% | 3.52% | 5.24% | -25.1% | 21.5% | -8.39%
15 | CC(C)CC(=O)N1CCN(C(=O)N(C)C)CC2(CC(=O)N(C)C2)C1 (stereo unspecified) | -2.6% | -27% | 0.411% | -1.03% | 6.25% | -2.5% | -1.61% | -26.2% | 2.97% | -3.66% | -3.69%
16 | COc1c(CNC2CCN(C(C)(C)C)CC2)c(C(C)C)nn1C | -3.54% | 10.5% | -6.9% | -3.36% | 6.07% | -2.52% | 4.65% | -8.8% | 12.3% | 16.1% | -1.24%
17 | Cn1nccc1C1CCN(Cc2csc(-c3ncccn3)n2)CC1 | -3.65% | 24.3% | -7.27% | 6.8% | 6.96% | -0.554% | 8.08% | 13.2% | 11.9% | 28.1% | -7.46%
18 | Cc1csc2nc3n(c(=O)c12)CCN(C(=O)c1ccncc1)CC3 | -6.48% | 20.3% | 7.17% | -3.24% | 1.78% | -2.09% | 9.83% | 12.7% | 2.15% | 11.7% | -13.5%
19 | O=C(Cc1ccc(F)cc1)N1CCCCC1c1ccn2ccnc2n1 (stereo unspecified) | -2.25% | -1.35% | 14.8% | 2.79% | -2.96% | -1.16% | 9.83% | 10.1% | 0% | -1.3% | -17.6%
20 | COc1ccc(C2CCCN2C(=O)CCNc2ncccn2)cc1 (stereo unspecified) | -2.77% | 0% | -2.54% | 0.524% | -1.57% | 5% | 7.1% | 1.66% | 1.07% | -5% | -1.55%
21 | O=C(C1CC1)N1CCCC1C1CCN(Cc2ccccc2)CC1 (stereo unspecified) | -2.89% | 2.63% | 6.02% | -2.3% | 0.682% | -4.73% | 4.31% | -4.47% | 4.25% | 5.2% | -2.33%
